This experiment relates to Plasmodium falciparum. Kind of experiment: Plasmodium falciparum sporozoite viability assay. Also noted: scale not given: in the data most compounds retested in dose-response had high values. The experiment is classed as functional, organism-based.

Where “and” joins values, the source holds several entries; their conditions need not be identical. Identical values can stand only once. The whole screen tested about 34,000 compounds, of which about 290 (0.85%) showed an effect of 50% or more. Many of the other results were omitted from the sample, so strong results are more common in it than they were.

As to `NC(=O)c1cc(C2CCCN(C(=O)CCc3ccncc3)C2)n[nH]1` (stereo unspecified), the “Percent Effect” value is listed as -0.3069%.

Turning to `O=C(c1cccnc1)N1Cc2ccccc2OCC1Cn1ccnc1` (stereo unspecified), the “Percent Effect” value is listed as -1.384%.

Consider `O=C(Nc1cccnc1)[C@H]1C[C@H]2OCC[C@H]2N(C(=O)c2ccsc2)C1.O=C(O)C(F)(F)F`, for which the “Percent Effect” value turned out to be -9.732%.

As for `Cc1nc2c(c(NCCc3nccs3)n1)CCN(CC1CC1)CC2`, the “Percent Effect” value was -1.253%.

`CSc1nccc(N2CCC(NCc3ccc4c(c3)OCO4)CC2)n1`: the “Percent Effect” value is 4.585%.

With `c1cc(CN2CCCC(c3nnc(-c4cnccn4)o3)C2)ccn1` (stereo unspecified), the “Percent Effect” value came to 8.33%.

For `CN1CCOC(CNC(=O)CCCOc2ccccc2F)C1` (stereo unspecified), the “Percent Effect” value (10 mM as filed; unlikely as a test dose) was 51.69% and 61.26% and 47.35%.

For `O=C(NCCc1ccccc1)c1cccc(S(=O)(=O)NC2CCOC2)c1` (stereo unspecified), the “Percent Effect” value is recorded as -7.302%.

`Cc1cccc(-c2noc(CN3CC(n4cc(C)cn4)C3)n2)c1`: the “Percent Effect” value stood at -1.145%.

As for `CN1C(=O)[C@H]2CC[C@@H]1CN(Cc1cccc(OCc3ccccn3)c1)C2`, the “Percent Effect” value (10 mM as filed; unlikely as a test dose) is -14.17% and -8.272%.

On to `O=C(CCCc1nnc(-c2ccccc2)o1)N1CCN(C2CC2)CC1`, for which the “Percent Effect” value is 16.07%.

Take `Cc1nc(Nc2cnccn2)cc(C2CCN(c3ncccn3)C2)n1` (stereo unspecified): the “Percent Effect” value came out at 4.755%.

In the case of `COc1cc(NC(=O)c2ccc(CN3CC[C@H](O)C3)cc2)cc(OC)c1`, for the setting “10 mM as filed; unlikely as a test dose”, the “Percent Effect” value was 90.3% and 82.4%.

As to `CNC(=O)CCC(=O)N1CCOC(c2ccc3cc(OC)ccc3c2)C1` (stereo unspecified), the “Percent Effect” value (10 mM as filed; unlikely as a test dose) is 98.94% and 98.67% and 101%.

For the compound `CNc1cncc(C2CCCN2C(=O)c2ccc3c(c2)CCC3)n1` (stereo unspecified), the “Percent Effect” value amounted to 5.523%.

Turning to `CC(C)c1n[nH]c(C2CN(C(=O)c3cn4ccccc4n3)CCO2)n1` (stereo unspecified), the “Percent Effect” value is -4.937%.

Turning to `Cc1ccc(-c2nc(CN3CCc4cnc(C)nc4C3)no2)cc1`, the “Percent Effect” value was 16.875%.

As for `O=C(O)C(F)(F)F.O=C(O)C(F)(F)F.c1ccc(NCc2cnc3n2CCN(CC2CCOC2)CC3)nc1` (stereo unspecified), the “Percent Effect” value is reported as -7.491%.

`CC(C)N1CCO[C@@H]2CN(C(=O)NCc3ccccc3)CC[C@@H]2C1.O=C(O)C(F)(F)F`: the “Percent Effect” value was 8.185%.

As to `O=C(NCCc1cc(N2CCOCC2)nc(NC2CC2)n1)C1CCCO1` (stereo unspecified), the “Percent Effect” value came out at 11.42%.

For `Cc1ccc(C(C)NC(=O)CNCCn2cccn2)cc1C` (stereo unspecified), the “Percent Effect” value is given as -5.595%.

Regarding `Cc1nc(CN2CCOC(Cn3cncn3)C2)nc2ccccc12` (stereo unspecified), the “Percent Effect” value (10 mM as filed; unlikely as a test dose) is 1.85% and -1.802% and -10.11%.

Regarding `c1csc(-c2nc(CN3CCOC(Cn4cncn4)C3)cs2)c1` (stereo unspecified), for the setting “10 mM as filed; unlikely as a test dose”, the “Percent Effect” value was 44.25% and 56.8% and 40.33%.

Consider `N#Cc1cccc(N2CC3(CCN(C(=O)c4ccncc4)C3)CC2=O)c1.O=C(O)C(F)(F)F` (stereo unspecified), for which the “Percent Effect” value is on record as -19.71%.

In the case of `Cc1cnc(CCNc2cccc(CC3CCCNC3)n2)s1.Cl` (stereo unspecified), the “Percent Effect” value was -6.2%.

Consider `OCC1CCCN1c1cc(NCCc2nccs2)ncn1` (stereo unspecified), for which the “Percent Effect” value (10 mM as filed; unlikely as a test dose) was 21.04% and 15.76%.

The values above are taken from ChEMBL document CHEMBL3988442, “University of Dundee, Small-Polar-MMV Screening Library” (2021).
